This is a sample that favours compounds with a hit; in the whole collection about 3.6% have one here.
aSyn yeast inh – qHTS of alpha-syn Inhibitors | Yeast expressing alpha-synuclein, growth rescue, BacTiter-Glo, 24 h | Potency, µM (top dose mostly 46.1 µM), for inactives: top-dose growth rescue (activation), actives largely listed as activators | actives 0.14% (n = 370,000) | AID 652106, 2013; also: % of control where 0% means no effect; nearly all actives have a fitted effect of over 65% in size
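Readout is rescue of growth in alpha-synuclein-expressing yeast, so inhibitors of toxicity appear as activators. Growth after 24 hr at 30 deg C in galactose medium is quantified by luminescence.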
TDP43 rescue – qHTS of TDP-43 Inhibitors; TDP-43 expressing yeast growth rescue, BacTiter-Glo, 24 h; Potency, µM (highest dose often 46.1 µM), inactives show at the highest dose growth rescue (activation), most hits filed as activators; actives 1.8% (n = 410,000); also: % of control where 0% means no effect; nearly all actives have a fitted effect of over 50% in size
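Galactose-induced TDP-43 yeast, OD600=0.02, compound pinned; 24 hr, 30 deg C; BacTiter-Glo luminescence for growth. Inhibitors of TDP-43 toxicity read as activators.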
FUS suppressor – qHTS for Suppressors of FUS Proteinopathy: Primary screen using FUS-linked yeast assay; S. cerevisiae FUS-expressing, growth rescue, OD600, 24 h; Potency, µM (highest dose often 76.6 µM), actives largely listed as activators; actives 0.24% (n = 390,000);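 also: plate controls were DMSO vehicle for no effect and reference control for full effect; nearly all actives have a fitted effect of over 55% in size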
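Quantitative HTS measuring growth restoration of FUS-toxic yeast. Galactose-induced cells (OD 0.005) were exposed 24hr at 30C to compounds at several concentrations, then absorbance at 600 nm was recorded.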
MmCpn inh – Inhibitors of TCP-1 ring complex (TRiC) of Methanococcus maripaludis (MmCpn): qHTS | purified Mm-Cpn ATPase, ADP Transcreener TR-FRET | AID 504842, 2011 | actives 0.031% (n = 330,000) | Potency, µM (series often up to 76.9 µM), for inactives: at the top dose activity, negative = inhibition, most hits filed as inhibitors | Chaperonin Mm-Cpn (Methanococcus maripaludis); also: % is scaled to controls: 0 for no effect and ±100 for the full control effect; nearly all actives have a fitted effect of over 80% in size
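Purified archaeal chaperonin (25 nM final) was preincubated with compound for 10 min at 37°C, then ATP (10 uM final) was added for 30 min at 37°C in Tris pH 7.4/KCl/MgCl2/DTT buffer. ADP was quantified by HTRF Transcreener TR-FRET.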
ClpP mod – qHTS Assay for Activators of ClpP; AID 651965, 2013; Potency, µM (doses to about 57.5 µM), without a hit: top-dose activity change, negative = active; ATP-dependent Clp protease proteolytic subunit (Bacillus subtilis (strain 168)), P80244; actives 1.9% (n = 340,000); purified B. subtilis ClpP, FRET peptide cleavage, 20 min; active = well fitted falling curve with a large enough effect; inconclusive = small, poorly fitted or top-dose-only effect; inactive = no such curve, though single readings can be large or run the other way; also: the source files actives as falling curves though it sought activators and does not explain the sign; nearly all actives have a fitted effect of over 65% in size
Target sequence (P80244 whole entry, looked up): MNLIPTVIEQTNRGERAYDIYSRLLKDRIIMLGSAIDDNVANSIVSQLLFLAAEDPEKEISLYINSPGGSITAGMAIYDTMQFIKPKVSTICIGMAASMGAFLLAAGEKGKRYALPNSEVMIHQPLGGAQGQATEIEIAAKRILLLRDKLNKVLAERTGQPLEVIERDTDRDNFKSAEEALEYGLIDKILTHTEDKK
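ClpP 10 microg/mL final, pH 8 Tris/KCl buffer with BSA, glycerol, Tween-20; compound pinned in; FRET-FV substrate; RT 20 min; Ex320/Em430; ΔFRET vs ADEP 5.8 microM, DMSO, no enzyme.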
Abeta yeast res – qHTS for compounds that reverse cellular toxicity of Amyloid beta (A-beta) peptide in yeast: Primary Screen | yeast expressing A-beta42, growth rescue, OD600, 48 h; response scale: 0% DMSO, 100% iron-clioquinol control | Potency, µM (highest dose often 46.1 µM), hits mostly activators | actives 0.063% (n = 410,000) | AID 1347071, 2019; also: nearly all actives have a fitted effect of over 55% in size
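Yeast A-beta toxicity model in growth medium with pinned compounds, 48 h at 30 C; growth read as absorbance at 600 nm. Normalized to FeCl3/clioquinol equimolar mix (positive) and DMSO (negative).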
An asterisk follows results filed as active; i = inactive; ? = inconclusive; · = not tested or not shown; ! = not confirmed by another sample; [ ] = remark or other dose. Unless noted, calls follow the shape of the dose curve; as a rule, active = well fitted curve in the direction sought with a large enough effect; inconclusive = small, poorly fitted or top-dose-only effect, or another doubt; inactive = no such curve, though single readings can be large; an effect the other way counts as inactive or inconclusive. Potency is read from the fitted curve at half-maximal effect.

SMILES	aSyn yeast inh	TDP43 rescue	FUS suppressor	MmCpn inh	ClpP mod	Abeta yeast res
Cc1c(CC(=O)N2CCN(C(=O)C3COc4ccccc4O3)CC2)c(=O)oc2cc(O)cc(O)c12 (stereo not given)	-18.2%	-7.5%	17.8µM*	-1.2%	3.7%	i
O=C(CSc1nnc(-c2ccco2)o1)c1ccccc1Cl	-4.0%	?	22.4µM*	-2.8%	-0.4%	i
Cc1ccc(-c2nc3ccccc3o2)cc1NC(=O)c1ccc2c(c1)OCO2	-6.5%	-22.3%	i	-0.1%	?	i
CC1(C)Cc2[nH]c(=O)c(C#N)cc2CS1	5.8%	-6.6%	i	-1.8%	14.1µM*	i
CNC(=S)Nc1ccc(C23CC4CC(CC(C4)C2)C3)cc1	-7.0%	-6.0%[0.397 µM]	i	-1.0%	·	7.08µM*
O=C(N/N=C/c1ccc([N+](=O)[O-])cc1)c1cccs1	-1.6%	3.6%	i	1.0%	2.1%	i
CC(=O)Nc1cc(C(=O)NCc2ccco2)ccc1Sc1ccc(F)cc1	-0.8%	-5.6%	i	-3.1%	-6.1%	i
CCOC(=O)C(c1ccccc1)N1CCN(c2ccc(OC)cc2)CC1 (stereo not given)	5.4%	-0.9%	i	1.1%	-2.6%	i
O=S(Cc1ccc(Br)cc1)Cc1nnc(SCc2ccc(Cl)cc2)n1-c1ccccc1 (stereo not given)	?	6.31µM*	·	-1.5%	1.4%	i
CC(C)N(C(=O)CSc1cn(CC(=O)N2CCCCCC2)c2ccccc12)C(C)C	·	-0.1%	i	·	-0.5%	i
Cc1cccc(C(=O)Nc2c(-c3ccc(C(F)(F)F)cc3)nc3ncccn23)c1	·	·	i	·	·	·
Cc1ccc(NC(=S)c2nc3ccccc3[nH]2)c(C)c1	-4.5%	17.8µM*	i	-2.1%	2.3%	?
CC1(C(=O)Nc2ccc3c(c2)OCCO3)CN(S(C)(=O)=O)CC(=O)N1Cc1cccc(C(F)(F)F)c1 (stereo not given)	13.1%	22.4µM*	i	·	1.5%	i
Cc1ccc(NC(=O)CSc2cn(CC(=O)N3CCCC3)c3ccccc23)cc1Cl	·	7.9%	i	·	2.8%	i
CCCn1c(/C=C/c2ccccc2)nc2ccccc21	-15.1%	24.2%[9.22 µM]	i	0.1%	12.6µM*!	i
CCC[C@H]1[C@@H](NC(=O)c2cccnc2)CC[C@@]23CCCN2C(=O)CCC[C@@H]13	·	·	i	·	·	·
Cc1ccc2nc(COC(=O)c3ccc(Cl)nc3)cc(=O)n2c1	0.3%	-1.1%	i	-1.7%	1.0%	i
OC(c1ccc(F)c(F)c1)c1nc(-c2cccc3cccnc23)cs1 (stereo not given)	23.3%	13.2%	i	·	-21.8%	?
COC(=O)c1ccc(C2C(C#N)=C(C)NC3=C2C(=O)CC(C)(C)C3)cc1 (stereo not given)	4.9%	5.8%	i	-3.8%	22.4µM*	i
CC(=O)c1cc2c(cc1NC(=O)CSc1nc3ccccc3[nH]1)OCO2	·	·	·	-1.7%	·	·
Cc1ccc(N=Nc2c(N)[nH]n3c(=O)cc(-c4ccccc4)nc23)cc1	1.6%	9.1%	·	2.1%	28.2µM*	i
COc1ccc(C(NC(=O)C(C)C)c2c(O)ccc3ccccc23)cc1OC (stereo not given)	2.5%	-1.5%	i	2.1%	28.2µM*	i
Cn1c(=O)c2c(ncn2CC(O)CNc2ccc(Cl)cc2)n(C)c1=O (stereo not given)	-8.6%	6.0%	i	·	0.1%	i
CC(=O)Nc1ccc2nc(-c3cc(C)ccc3C)[nH]c2c1	·	19.0%	i	·	4.3%	i
COc1ccccc1NC(=O)c1ccc(-c2ccc(Br)cc2)o1	-2.6%	19.3%	i	-19.9%	249.7%	i
CCCCc1ccc(NC(=O)CSc2nc(=O)[nH]c3c2CCCC3)cc1	·	10.0%	i	·	-5.9%	i
COc1ccc(OC)c(NC(=O)CSc2ccc(-c3ccco3)nn2)c1	-7.4%	20µM*	i	-2.8%	1.2%	i
